Source: the supplement of paper PMC10849652
Of roughly 7,900 targets only a part is listed; those with a hit were picked by preference. About 0.6% of all pairs of compound and target were hits.

compound: c1cn2cc(-c3ccc4cn[nH]c4c3)nc(Nc3ccc(N4CCOCC4)cc3)c2n1 [entospletinib]; test: log2 fold change, soluble protein after heating vs DMSO (PISA); higher = thermal stabilisation; K562 cells, 10 uM, 30 min; active = over 0.2 and 3.5 SD of the protein, either way, in both replicates (recomputed)
Summary of the method: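 K562 cells (2×10^6 cells/mL) were treated with 10 μM compound for 30 min, and aliquots were heated for 3 min over 48°C-58°C. Pooled aliquots were extracted in PBS with 0.5% NP-40 at 4°C, and the supernatant after 21,000xg for 90 min was measured by TMTpro 16plex LC-MS/MS with channel sums equalised. Reported thermal stability, relative to control samples and from duplicates, is a log2 fold change.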

UniProt Q9NWU1, sequence (Q9NWU1 whole entry, looked up): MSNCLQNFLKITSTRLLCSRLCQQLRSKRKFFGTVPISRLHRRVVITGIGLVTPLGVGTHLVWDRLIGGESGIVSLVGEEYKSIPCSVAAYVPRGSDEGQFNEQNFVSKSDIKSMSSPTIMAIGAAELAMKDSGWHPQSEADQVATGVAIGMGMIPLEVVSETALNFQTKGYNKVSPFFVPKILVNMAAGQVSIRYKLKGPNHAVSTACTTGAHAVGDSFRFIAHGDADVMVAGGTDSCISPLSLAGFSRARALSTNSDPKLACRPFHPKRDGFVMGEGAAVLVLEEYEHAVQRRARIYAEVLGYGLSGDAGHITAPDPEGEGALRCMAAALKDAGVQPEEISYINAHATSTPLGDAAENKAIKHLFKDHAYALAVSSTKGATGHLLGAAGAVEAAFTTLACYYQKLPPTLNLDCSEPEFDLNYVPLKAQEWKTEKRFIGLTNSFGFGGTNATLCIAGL
UniProt O95747, sequence (O95747 whole entry, looked up): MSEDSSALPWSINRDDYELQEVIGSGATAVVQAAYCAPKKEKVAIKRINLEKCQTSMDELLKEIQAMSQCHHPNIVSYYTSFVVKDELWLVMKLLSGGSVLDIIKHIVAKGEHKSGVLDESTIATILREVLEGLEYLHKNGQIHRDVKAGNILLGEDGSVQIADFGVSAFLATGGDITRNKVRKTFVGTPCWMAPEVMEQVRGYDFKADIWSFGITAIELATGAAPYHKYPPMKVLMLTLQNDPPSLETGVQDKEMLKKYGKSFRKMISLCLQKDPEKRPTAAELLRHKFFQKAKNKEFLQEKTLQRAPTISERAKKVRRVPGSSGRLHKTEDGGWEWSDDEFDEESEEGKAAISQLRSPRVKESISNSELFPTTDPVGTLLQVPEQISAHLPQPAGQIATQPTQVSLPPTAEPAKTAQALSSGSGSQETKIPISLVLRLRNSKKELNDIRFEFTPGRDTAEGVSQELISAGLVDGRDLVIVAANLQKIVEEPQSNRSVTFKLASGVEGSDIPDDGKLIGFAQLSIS
UniProt Q86WQ0, sequence (Q86WQ0 whole entry, looked up): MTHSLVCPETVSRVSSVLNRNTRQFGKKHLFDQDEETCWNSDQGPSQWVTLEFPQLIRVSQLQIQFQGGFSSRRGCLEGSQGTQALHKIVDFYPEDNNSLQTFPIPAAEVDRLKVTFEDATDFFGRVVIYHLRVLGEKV
UniProt Q9BSU3, sequence (Q9BSU3 whole entry, looked up): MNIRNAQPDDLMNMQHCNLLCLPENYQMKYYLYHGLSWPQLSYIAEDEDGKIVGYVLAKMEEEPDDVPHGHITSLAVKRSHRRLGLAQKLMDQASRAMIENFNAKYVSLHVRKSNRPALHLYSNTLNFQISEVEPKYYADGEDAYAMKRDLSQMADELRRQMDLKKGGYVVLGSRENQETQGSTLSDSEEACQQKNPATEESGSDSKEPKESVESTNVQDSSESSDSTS
UniProt P46934, sequence (P46934 whole entry, looked up): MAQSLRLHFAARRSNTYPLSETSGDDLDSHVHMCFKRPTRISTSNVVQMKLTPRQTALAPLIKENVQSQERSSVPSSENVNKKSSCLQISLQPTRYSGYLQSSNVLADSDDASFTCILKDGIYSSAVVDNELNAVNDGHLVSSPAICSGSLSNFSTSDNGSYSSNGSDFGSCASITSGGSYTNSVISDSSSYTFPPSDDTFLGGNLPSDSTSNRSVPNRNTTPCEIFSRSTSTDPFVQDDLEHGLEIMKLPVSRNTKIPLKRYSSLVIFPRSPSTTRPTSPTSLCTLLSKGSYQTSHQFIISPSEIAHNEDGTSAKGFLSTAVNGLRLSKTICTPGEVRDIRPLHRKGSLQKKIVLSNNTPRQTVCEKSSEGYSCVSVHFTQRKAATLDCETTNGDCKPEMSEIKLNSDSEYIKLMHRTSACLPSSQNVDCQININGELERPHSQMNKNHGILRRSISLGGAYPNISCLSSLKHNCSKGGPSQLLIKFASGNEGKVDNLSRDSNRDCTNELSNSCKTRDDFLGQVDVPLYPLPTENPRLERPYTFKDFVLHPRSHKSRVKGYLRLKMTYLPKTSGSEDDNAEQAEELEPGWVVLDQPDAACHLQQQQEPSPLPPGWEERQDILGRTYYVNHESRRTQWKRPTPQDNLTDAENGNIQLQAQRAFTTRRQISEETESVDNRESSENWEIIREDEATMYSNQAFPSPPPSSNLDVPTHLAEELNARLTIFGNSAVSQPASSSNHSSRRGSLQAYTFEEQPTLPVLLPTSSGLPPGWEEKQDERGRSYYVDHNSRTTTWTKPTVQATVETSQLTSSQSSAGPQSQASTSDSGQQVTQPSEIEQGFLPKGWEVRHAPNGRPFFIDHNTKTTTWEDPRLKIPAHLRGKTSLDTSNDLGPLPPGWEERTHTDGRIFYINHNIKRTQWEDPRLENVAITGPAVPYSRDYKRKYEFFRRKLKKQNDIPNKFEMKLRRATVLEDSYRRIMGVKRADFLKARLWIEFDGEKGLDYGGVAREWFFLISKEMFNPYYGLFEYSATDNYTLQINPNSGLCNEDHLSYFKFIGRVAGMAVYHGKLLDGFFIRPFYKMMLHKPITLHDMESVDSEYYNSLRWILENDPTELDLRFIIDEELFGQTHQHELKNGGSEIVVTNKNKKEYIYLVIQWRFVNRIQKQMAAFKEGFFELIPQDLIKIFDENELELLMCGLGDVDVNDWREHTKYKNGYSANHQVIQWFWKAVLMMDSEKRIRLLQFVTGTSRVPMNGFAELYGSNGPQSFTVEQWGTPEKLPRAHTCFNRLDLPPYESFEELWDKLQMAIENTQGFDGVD
UniProt O43913, sequence (O43913 whole entry, looked up): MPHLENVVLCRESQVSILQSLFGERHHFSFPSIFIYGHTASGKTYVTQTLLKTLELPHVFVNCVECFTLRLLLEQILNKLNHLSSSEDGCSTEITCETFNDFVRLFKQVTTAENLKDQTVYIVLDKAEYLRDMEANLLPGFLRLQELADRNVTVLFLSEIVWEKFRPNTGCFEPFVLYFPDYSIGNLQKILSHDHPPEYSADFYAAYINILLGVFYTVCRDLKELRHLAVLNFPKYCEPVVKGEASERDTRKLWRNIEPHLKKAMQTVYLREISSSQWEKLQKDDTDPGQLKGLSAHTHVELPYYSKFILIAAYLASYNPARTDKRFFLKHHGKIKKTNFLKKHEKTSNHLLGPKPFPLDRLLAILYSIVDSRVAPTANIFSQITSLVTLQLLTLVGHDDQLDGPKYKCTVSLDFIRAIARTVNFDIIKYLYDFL
UniProt Q9ULX3, sequence (Q9ULX3 whole entry, looked up): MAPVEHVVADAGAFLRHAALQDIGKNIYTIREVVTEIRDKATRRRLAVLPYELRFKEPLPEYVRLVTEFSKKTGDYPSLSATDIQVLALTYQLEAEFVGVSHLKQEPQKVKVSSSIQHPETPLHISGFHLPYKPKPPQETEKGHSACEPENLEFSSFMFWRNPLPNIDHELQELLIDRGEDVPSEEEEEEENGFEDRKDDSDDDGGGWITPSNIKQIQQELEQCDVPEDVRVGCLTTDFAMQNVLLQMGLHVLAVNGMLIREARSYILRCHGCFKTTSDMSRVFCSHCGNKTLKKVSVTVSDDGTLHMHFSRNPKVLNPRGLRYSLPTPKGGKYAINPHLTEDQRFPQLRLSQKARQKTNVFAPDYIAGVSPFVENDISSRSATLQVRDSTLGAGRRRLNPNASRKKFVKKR
UniProt Q96MF7, sequence (Q96MF7 whole entry, looked up): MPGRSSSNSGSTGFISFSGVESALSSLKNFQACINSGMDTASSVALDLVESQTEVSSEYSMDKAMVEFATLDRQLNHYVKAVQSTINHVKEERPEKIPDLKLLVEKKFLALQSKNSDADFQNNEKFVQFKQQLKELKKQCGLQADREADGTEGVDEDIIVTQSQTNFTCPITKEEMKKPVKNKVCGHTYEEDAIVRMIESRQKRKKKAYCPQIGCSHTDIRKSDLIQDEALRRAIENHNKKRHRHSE
UniProt P30419, sequence (P30419 whole entry, looked up): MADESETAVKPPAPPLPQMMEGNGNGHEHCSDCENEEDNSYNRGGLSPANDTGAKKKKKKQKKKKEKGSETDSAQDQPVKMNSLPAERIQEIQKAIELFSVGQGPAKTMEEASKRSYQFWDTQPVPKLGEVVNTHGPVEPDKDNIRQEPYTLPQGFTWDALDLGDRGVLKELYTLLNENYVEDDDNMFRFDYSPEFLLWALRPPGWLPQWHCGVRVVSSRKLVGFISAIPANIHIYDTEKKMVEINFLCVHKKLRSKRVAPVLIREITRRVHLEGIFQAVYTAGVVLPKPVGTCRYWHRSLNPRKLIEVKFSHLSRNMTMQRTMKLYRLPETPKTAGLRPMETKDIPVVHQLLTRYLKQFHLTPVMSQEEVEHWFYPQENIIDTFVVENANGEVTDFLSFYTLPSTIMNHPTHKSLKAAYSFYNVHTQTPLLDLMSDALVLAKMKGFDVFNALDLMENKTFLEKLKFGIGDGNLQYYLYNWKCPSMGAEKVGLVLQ
UniProt Q9BUK6, sequence (Q9BUK6 whole entry, looked up): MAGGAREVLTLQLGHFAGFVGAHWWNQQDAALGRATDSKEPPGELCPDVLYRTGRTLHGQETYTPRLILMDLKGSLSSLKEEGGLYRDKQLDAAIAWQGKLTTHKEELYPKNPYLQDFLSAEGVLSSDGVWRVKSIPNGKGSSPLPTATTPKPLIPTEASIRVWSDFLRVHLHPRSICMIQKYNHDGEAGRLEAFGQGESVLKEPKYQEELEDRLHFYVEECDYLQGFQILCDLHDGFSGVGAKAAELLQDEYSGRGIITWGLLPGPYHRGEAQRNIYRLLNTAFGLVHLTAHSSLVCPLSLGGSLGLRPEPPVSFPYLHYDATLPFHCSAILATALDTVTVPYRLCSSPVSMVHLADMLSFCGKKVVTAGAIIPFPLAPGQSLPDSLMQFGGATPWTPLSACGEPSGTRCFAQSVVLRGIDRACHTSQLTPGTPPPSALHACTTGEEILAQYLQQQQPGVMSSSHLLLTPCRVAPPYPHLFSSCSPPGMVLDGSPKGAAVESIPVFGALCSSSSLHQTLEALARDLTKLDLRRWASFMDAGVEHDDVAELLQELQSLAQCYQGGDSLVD

log2 fold change, inactive:
NECTIN2 isoform 2 (UniProt Q92692) -0.003
ORC5 (UniProt O43913) 0.012
NIBAN1 (UniProt Q9BZQ8) 0.055
MT-ND1 (UniProt P03886) 0.1
NSMCE2 (UniProt Q96MF7) -0.052
NMT1 (UniProt P30419) 0.04
NR2C2AP isoform 2 (UniProt Q86WQ0) 0.004
MSTO1 (UniProt Q9BUK6) -0.068
NOB1 (UniProt Q9ULX3) -0.013
NNMT (UniProt P40261) 0.042
OXSR1 (UniProt O95747) -0.058
MORC3 (UniProt Q14149) -0.088
NQO1 (UniProt P15559) -0.101
NUP205 (UniProt Q92621) -0.041
NAA11 (UniProt Q9BSU3) -0.041
NIPSNAP2 (UniProt O75323) 0.092
OXSM (UniProt Q9NWU1) -0.023
NMNAT1 (UniProt Q9HAN9) 0.084
NEDD4 isoform 4 (UniProt P46934) -0.007
MRPS21 (UniProt P82921) -0.031
NA, A0A0B4J2A0 0.021
NOP53 (UniProt Q9NZM5) -0.001
NTMT1 (UniProt Q9BV86) 0.118
